The values below come from publication PMC12820563, “FoxP3 forms a head-to-head dimer in vivo and stabilizes its multimerization on adjacent microsatellites”.

The full ranking holds about 16,000 sequences; the median of “rpm ratio (pull-down/input)” is about 0.5, and the highest 2% start at about 5.5. This is one part of a sample in which the highest values are shown more often than they occur.

The test concerns the target T1, MBP-FoxP3dN (Mus musculus, UniProt Q99JB6 188-423).
T1 sequence: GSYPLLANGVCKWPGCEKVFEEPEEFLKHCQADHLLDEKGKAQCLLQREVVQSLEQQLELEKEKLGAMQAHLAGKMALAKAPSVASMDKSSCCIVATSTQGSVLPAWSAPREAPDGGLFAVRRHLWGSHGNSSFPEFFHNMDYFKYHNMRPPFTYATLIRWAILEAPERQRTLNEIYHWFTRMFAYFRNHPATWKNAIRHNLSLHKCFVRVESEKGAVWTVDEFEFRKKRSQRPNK
Kind of test: PD-seq (MBP pull-down with sequencing); 20 mM Tris-HCl pH 7.5, 100 mM NaCl, 1.5 mM MgCl2, 0.4 uM protein, 0.1 uM dsDNA library, 30 min, room temperature, amylose pull-down; high values mean tight binding. The conditions noted are these: protein: recombinant; tags: His6-MBP; chain copies: 2; dsDNA, one strand shown. The procedure, abridged:
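E. coli-expressed mouse FoxP3 or FoxP1 fragment, N-terminus removed and tagged with His6-MBP, was used at 0.4 µM against 0.1 µM of a Klenow-filled degenerate double-stranded DNA library. After 30 min at room temperature in Tris pH 7.5 buffer with NaCl and MgCl2, complexes were pulled down on amylose resin and washed three times. Binding is pull-down over input reads-per-million enrichment from pooled replicates of the proteinase K-released, PCR-barcoded, Illumina-sequenced DNA.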
As to “GATGATTGTTCTCCCAGCTGATGAATTTGGGTGGTCGAGTAAACAAATTTTCCTAATCTTTCTGTTCAAGCGCCATCTAC”, the binding signal was 0.682 RPM ratio (pull-down/input).

On to “GATGATTGTTCTCCCAGCTGATGAATTTTGTTAGTCGAGTAAACAAATTTTCCTAATCTTTCTGTTCAAGCGCCATCTAC”, for which the binding signal was 6.69 RPM ratio (pull-down/input).

In the case of “GATGATTGTTCTCCCAGCTGATGAATTTGTTGTTTCGAGTAAACAAATTTTCCTAATCTTTCTGTTCAAGCGCCATCTAC”, the binding signal is 7.66 RPM ratio (pull-down/input).

Regarding “GATGATTGTTCTCCCAGCTGATGAATTTATTCTATCGAGTAAACAAATTTTCCTAATCTTTCTGTTCAAGCGCCATCTAC”, the binding signal is 0.549 RPM ratio (pull-down/input).

On to “GATGATTGTTCTCCCAGCTGATGAATTAGTACAGTCGAGTAAACAAATTTTCCTAATCTTTCTGTTCAAGCGCCATCTAC”, for which the binding signal is 0.484 RPM ratio (pull-down/input).

Regarding “GATGATTGTTCTCCCAGCTGATGAATTGTGTTAGTCGAGTAAACAAATTTTCCTAATCTTTCTGTTCAAGCGCCATCTAC”, the binding signal was 5.98 RPM ratio (pull-down/input).

As to “GATGATTGTTCTCCCAGCTGATGAATTGGCGGTATCGAGTAAACAAATTTTCCTAATCTTTCTGTTCAAGCGCCATCTAC”, the binding signal is 0.566 RPM ratio (pull-down/input).

Turning to “GATGATTGTTCTCCCAGCTGATGAATTTTTATTCTCGAGTAAACAAATTTTCCTAATCTTTCTGTTCAAGCGCCATCTAC”, the binding signal was 0.391 RPM ratio (pull-down/input).

Turning to “GATGATTGTTCTCCCAGCTGATGAATTTTATACATCGAGTAAACAAATTTTCCTAATCTTTCTGTTCAAGCGCCATCTAC”, the binding signal is 0.598 RPM ratio (pull-down/input).

Take “GATGATTGTTCTCCCAGCTGATGAATTGATTCGCTCGAGTAAACAAATTTTCCTAATCTTTCTGTTCAAGCGCCATCTAC”: the binding signal was 0.331 RPM ratio (pull-down/input).

As for “GATGATTGTTCTCCCAGCTGATGAATTTCTGTTATCGAGTAAACAAATTTTCCTAATCTTTCTGTTCAAGCGCCATCTAC”, the binding signal was 1.07 RPM ratio (pull-down/input).

Consider “GATGATTGTTCTCCCAGCTGATGAATTGCTCAGATCGAGTAAACAAATTTTCCTAATCTTTCTGTTCAAGCGCCATCTAC”, for which the binding signal was 0.345 RPM ratio (pull-down/input).

On to “GATGATTGTTCTCCCAGCTGATGAATTGCTGCTCTCGAGTAAACAAATTTTCCTAATCTTTCTGTTCAAGCGCCATCTAC”, for which the binding signal is 0.662 RPM ratio (pull-down/input).

As to “GATGATTGTTCTCCCAGCTGATGAATTTTATATATCGAGTAAACAAATTTTCCTAATCTTTCTGTTCAAGCGCCATCTAC”, the binding signal is 1.65 RPM ratio (pull-down/input).

For “GATGATTGTTCTCCCAGCTGATGAATTGAATGACTCGAGTAAACAAATTTTCCTAATCTTTCTGTTCAAGCGCCATCTAC”, the binding signal was 0.545 RPM ratio (pull-down/input).

“GATGATTGTTCTCCCAGCTGATGAATTGGCCCGGTCGAGTAAACAAATTTTCCTAATCTTTCTGTTCAAGCGCCATCTAC”: the binding signal was 0.201 RPM ratio (pull-down/input).

In the case of “GATGATTGTTCTCCCAGCTGATGAATTTGCCTCTTCGAGTAAACAAATTTTCCTAATCTTTCTGTTCAAGCGCCATCTAC”, the binding signal is 2.52 RPM ratio (pull-down/input).

As to “GATGATTGTTCTCCCAGCTGATGAATTATAGAACTCGAGTAAACAAATTTTCCTAATCTTTCTGTTCAAGCGCCATCTAC”, the binding signal was 0.249 RPM ratio (pull-down/input).

Consider “GATGATTGTTCTCCCAGCTGATGAATTTGTATGGTCGAGTAAACAAATTTTCCTAATCTTTCTGTTCAAGCGCCATCTAC”, for which the binding signal is 6.04 RPM ratio (pull-down/input).

As to “GATGATTGTTCTCCCAGCTGATGAATTTTCTGTTTCGAGTAAACAAATTTTCCTAATCTTTCTGTTCAAGCGCCATCTAC”, the binding signal is 0.343 RPM ratio (pull-down/input).

With “GATGATTGTTCTCCCAGCTGATGAATTCAAGCATTCGAGTAAACAAATTTTCCTAATCTTTCTGTTCAAGCGCCATCTAC”, the binding signal is 4.27 RPM ratio (pull-down/input).

Take “GATGATTGTTCTCCCAGCTGATGAATTTTGCACGTCGAGTAAACAAATTTTCCTAATCTTTCTGTTCAAGCGCCATCTAC”: the binding signal is 3.32 RPM ratio (pull-down/input).

For “GATGATTGTTCTCCCAGCTGATGAATTTGATTGGTCGAGTAAACAAATTTTCCTAATCTTTCTGTTCAAGCGCCATCTAC”, the binding signal was 5.03 RPM ratio (pull-down/input).

On to “GATGATTGTTCTCCCAGCTGATGAATTGATCAGGTCGAGTAAACAAATTTTCCTAATCTTTCTGTTCAAGCGCCATCTAC”, for which the binding signal was 0.232 RPM ratio (pull-down/input).

Consider “GATGATTGTTCTCCCAGCTGATGAATTTCGCAGCTCGAGTAAACAAATTTTCCTAATCTTTCTGTTCAAGCGCCATCTAC”, for which the binding signal was 2.01 RPM ratio (pull-down/input).

In the case of “GATGATTGTTCTCCCAGCTGATGAATTCTTTACTTCGAGTAAACAAATTTTCCTAATCTTTCTGTTCAAGCGCCATCTAC”, the binding signal is 0.373 RPM ratio (pull-down/input).

For “GATGATTGTTCTCCCAGCTGATGAATTCGGATGGTCGAGTAAACAAATTTTCCTAATCTTTCTGTTCAAGCGCCATCTAC”, the binding signal was 0.433 RPM ratio (pull-down/input).

With “GATGATTGTTCTCCCAGCTGATGAATTCAATAGGTCGAGTAAACAAATTTTCCTAATCTTTCTGTTCAAGCGCCATCTAC”, the binding signal is 0.536 RPM ratio (pull-down/input).

For the sequence “GATGATTGTTCTCCCAGCTGATGAATTTCTGTCTTCGAGTAAACAAATTTTCCTAATCTTTCTGTTCAAGCGCCATCTAC”, the binding signal is 0.368 RPM ratio (pull-down/input).

As to “GATGATTGTTCTCCCAGCTGATGAATTGATCATTTCGAGTAAACAAATTTTCCTAATCTTTCTGTTCAAGCGCCATCTAC”, the binding signal was 0.757 RPM ratio (pull-down/input).

Take “GATGATTGTTCTCCCAGCTGATGAATTTCTGCATTCGAGTAAACAAATTTTCCTAATCTTTCTGTTCAAGCGCCATCTAC”: the binding signal was 6.35 RPM ratio (pull-down/input).

In the case of “GATGATTGTTCTCCCAGCTGATGAATTGTTGCAATCGAGTAAACAAATTTTCCTAATCTTTCTGTTCAAGCGCCATCTAC”, the binding signal was 5.54 RPM ratio (pull-down/input).

With “GATGATTGTTCTCCCAGCTGATGAATTTACAACATCGAGTAAACAAATTTTCCTAATCTTTCTGTTCAAGCGCCATCTAC”, the binding signal was 1.26 RPM ratio (pull-down/input).

As for “GATGATTGTTCTCCCAGCTGATGAATTACGGCCATCGAGTAAACAAATTTTCCTAATCTTTCTGTTCAAGCGCCATCTAC”, the binding signal is 1.15 RPM ratio (pull-down/input).

For “GATGATTGTTCTCCCAGCTGATGAATTCTGTCATTCGAGTAAACAAATTTTCCTAATCTTTCTGTTCAAGCGCCATCTAC”, the binding signal was 4.31 RPM ratio (pull-down/input).

As for “GATGATTGTTCTCCCAGCTGATGAATTCAATTAGTCGAGTAAACAAATTTTCCTAATCTTTCTGTTCAAGCGCCATCTAC”, the binding signal is 1.25 RPM ratio (pull-down/input).

In the case of “GATGATTGTTCTCCCAGCTGATGAATTTTTTGAATCGAGTAAACAAATTTTCCTAATCTTTCTGTTCAAGCGCCATCTAC”, the binding signal was 0.229 RPM ratio (pull-down/input).

With “GATGATTGTTCTCCCAGCTGATGAATTCGTTAGTTCGAGTAAACAAATTTTCCTAATCTTTCTGTTCAAGCGCCATCTAC”, the binding signal is 2.91 RPM ratio (pull-down/input).

Turning to “GATGATTGTTCTCCCAGCTGATGAATTAAGCCGATCGAGTAAACAAATTTTCCTAATCTTTCTGTTCAAGCGCCATCTAC”, the binding signal was 0.427 RPM ratio (pull-down/input).

As for “GATGATTGTTCTCCCAGCTGATGAATTTTTTGACTCGAGTAAACAAATTTTCCTAATCTTTCTGTTCAAGCGCCATCTAC”, the binding signal was 0.273 RPM ratio (pull-down/input).
